From PubChem BioAssay AID1159580 (chemical genetic matrix, 2015)
“And” between values parts separate entries of the source, which are not always exact repeats. Equal entries are not always repeated. About 2,000 (36%) of roughly 5,500 compounds were called active. Another 18% or so got no clear call; they are omitted. Cut-off read from the data, not from the text of the source: active = normalized growth mostly below about 0.91 (no sharp cut-off); inconclusive = no clear call, values can overlap the other calls; inactive = mostly above about 0.92. This is one part of the list.

Experiment: chemical genetic growth profiling, strain panel (AID 1159580);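 note: tested at 20 µM; growth read once vehicle control cultures reached saturation at 30 °C; 1 = growth at the plate median or of vehicle wells; lower values mean less growth of the strain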
Conditions: S. cerevisiae deletion strains, growth OD

Measured: normalized growth

CN(C)CCC(c1ccc(Br)cc1)c1ccccn1 (centres undefined)
inactive: locus YAL013W, strain DEP1, stronger effect = lower value 0.982 and 1 | locus YAL021C, strain ccr4, stronger effect = lower value 0.958 | locus YAL026C, strain drs2, stronger effect = lower value 0.996 | locus YAL030W, strain snc1, stronger effect = lower value 0.975 | locus YAL040C, strain CLN3, stronger effect = lower value 1.11 | locus YBL061C, strain skt5, stronger effect = lower value 0.991 | locus YBR009C, strain hhf1, stronger effect = lower value 0.999 | locus YBR021W, strain FUR4, stronger effect = lower value 0.975 | locus YBR023C, strain chs3, stronger effect = lower value 0.993 | locus YBR171W, strain sec66, stronger effect = lower value 0.974 | locus YBR229C, strain ROT2, stronger effect = lower value 0.978 | locus YBR231C, strain swc5, stronger effect = lower value 0.983 | locus YBR279W, strain paf1, stronger effect = lower value 0.976 | locus YCL011C, strain gbp2, stronger effect = lower value 0.97 | locus YCL016C, strain dcc1, stronger effect = lower value 0.979 | locus YCL029C, strain bik1, stronger effect = lower value 0.979 | locus YCL061C, strain MRC1 (second series), stronger effect = lower value 1 | locus YCL069W, strain vba3, stronger effect = lower value 0.985 | locus YCR088W, strain abp1, stronger effect = lower value 0.983 | locus YDL005C, strain med2, stronger effect = lower value 0.975 | locus YDL035C, strain GPR1, stronger effect = lower value 0.991 | locus YDL040C, strain nat1, stronger effect = lower value 0.967 | locus YDL074C, strain BRE1, stronger effect = lower value 0.952 | locus YDL101C, strain DUN1, stronger effect = lower value 0.984 | locus YDL134C, strain PPH21, stronger effect = lower value 0.983 | locus YDL185W, strain tfp1, stronger effect = lower value 0.998 | locus YDL192W, strain arf1, stronger effect = lower value 0.997 | locus YDR001C, strain nth1, stronger effect = lower value 0.974 | locus YDR069C, strain doa4, stronger effect = lower value 0.929 | locus YDR101C, strain arx1, stronger effect = lower value 0.967 | locus YDR137W, strain rgp1, stronger effect = lower value 1.01 | locus YDR150W, strain NUM1, stronger effect = lower value 0.997 and 1.01 | locus YDR159W, strain sac3, stronger effect = lower value 0.962 | locus YDR162C, strain NBP2, stronger effect = lower value 0.991 | locus YDR195W, strain ref2 0.96 | locus YDR297W, strain sur2, stronger effect = lower value 0.973 | locus YDR318W, strain mcm21, stronger effect = lower value 0.985 | locus YDR334W, strain swr1, stronger effect = lower value 0.956 | locus YDR335W, strain msn5, stronger effect = lower value 0.992 | locus YDR388W, stronger effect = lower value 0.99 | locus YDR392W, strain spt3, stronger effect = lower value 0.997 | locus YDR502C, strain sam2, stronger effect = lower value 0.984 | locus YEL003W, strain gim4, stronger effect = lower value 0.969 | locus YEL037C, strain rad23, stronger effect = lower value 0.981 | locus YEL061C, strain CIN8 (second series), stronger effect = lower value 0.989 | locus YEL061C, strain CIN8, stronger effect = lower value 0.994 | locus YER002W, strain NOP16, stronger effect = lower value 1.01 | locus YER015W, strain faa2, stronger effect = lower value 0.992 | locus YER016W, strain bim1, stronger effect = lower value 0.935 | locus YER110C, stronger effect = lower value 0.985 | locus YER111C, strain swi4, stronger effect = lower value 0.977 | locus YER155C, strain BEM2 (second series), stronger effect = lower value 1 | locus YER155C, strain BEM2, stronger effect = lower value 0.959 | locus YER167W, strain BCK2, stronger effect = lower value 0.992 | locus YFR010W, strain ubp6, stronger effect = lower value 0.986 | locus YGL078C, strain dbp3, stronger effect = lower value 0.987 | locus YGL086W, strain mad1, stronger effect = lower value 1 | locus YGL167C, strain pmr1, stronger effect = lower value 0.988 | locus YGL173C, strain kem1, stronger effect = lower value 0.975 | locus YGL227W, strain vid30, stronger effect = lower value 0.985 | locus YGL240W, strain doc1, stronger effect = lower value 0.995 | locus YGL248W, strain PDE1, stronger effect = lower value 0.974 | locus YGL253W, strain hxk2, stronger effect = lower value 0.991 | locus YGR078C, strain PAC10, stronger effect = lower value 0.992 and 1.01 | locus YGR135W, strain pre9, stronger effect = lower value 0.977 | locus YGR229C, strain SMI1, stronger effect = lower value 0.987 | locus YGR252W, strain gcn5, stronger effect = lower value 1.04 | locus YHR013C, strain ard1, stronger effect = lower value 0.956 | locus YHR027C, strain rpn1, stronger effect = lower value 0.952 | locus YHR030C, strain SLT2, stronger effect = lower value 0.992 and 0.989 | locus YHR079C, strain IRE1 (second series), stronger effect = lower value 0.99 | locus YHR079C, strain IRE1, stronger effect = lower value 0.99 | locus YHR094C, strain hxt1, stronger effect = lower value 0.994 | locus YHR129C, strain ARP1, stronger effect = lower value 0.986 | locus YHR142W, strain chs7, stronger effect = lower value 0.995 | locus YHR200W, strain rpn10, stronger effect = lower value 0.984 | locus YIL066C, strain RNR3, stronger effect = lower value 0.989 | locus YIL073C, strain SPO22, stronger effect = lower value 1.04 | locus YIL125W, strain kgd1, stronger effect = lower value 0.998 | locus YIR030C, strain dcg1, stronger effect = lower value 0.985 | locus YJL092W, strain hpr5, stronger effect = lower value 0.967 | locus YJL095W, strain BCK1 (second series), stronger effect = lower value 0.972 | locus YJL095W, strain BCK1, stronger effect = lower value 0.966 and 0.986 | locus YJL115W, strain asf1, stronger effect = lower value 0.941 | locus YJL129C, strain trk1, stronger effect = lower value 0.952 | locus YJL134W, strain LCB3, stronger effect = lower value 0.989 | locus YJL154C, strain vps35, stronger effect = lower value 0.955 | locus YJL164C, strain tpk1, stronger effect = lower value 0.991 | locus YJL166W, strain qcr8, stronger effect = lower value 0.973 | locus YJL168C, strain set2, stronger effect = lower value 0.993 | locus YJL187C, strain SWE1 (second series), stronger effect = lower value 0.978 | locus YJR043C, strain POL32, stronger effect = lower value 0.983 | locus YJR066W, strain TOR1, stronger effect = lower value 0.967 | locus YJR075W, strain HOC1, stronger effect = lower value 0.975 and 1.03
